Screening data as filed in PubChem.
TDP-43 yeast inh: TDP-43 toxicity inhibition in yeast; Potency, µM (highest dose often 46.1 µM), for inactives: at the top dose growth rescue (activation), hits mostly activators; 410,000 tested, 1.8% active; TDP-43 expressing yeast growth rescue, BacTiter-Glo, 24 h; note: potency is the fitted concentration of half-maximal effect; % of control where 0% means no effect; nearly all actives have a fitted effect of over 50% in size
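Yeast expressing TDP-43 (pregrown in raffinose, seeded at OD600=0.02 in galactose medium) exposed to compounds 24 hr at 30 deg C. Growth read by BacTiter-Glo luminescence; rescue of toxicity appears as increased signal.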
Akt phos inh: blocks phosphorylation of Akt | Neuro2A IGF-stimulated pAkt S473 HTRF, 20 min; stronger effect = lower value | activity change, % for hits at 50 µM | 360,000 tested, 0.32% active; in the data active = activity change below about -80%; inconclusive = mostly about -51% to -80%; note: % is set by controls: 0 for no effect and ±100 for the full control effect
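Single-point screen (50 µM final compound) in Neuro2A cells stimulated 20 min with 6 nM IGF at 37 deg C. After lysis, Ser473-phosphorylated Akt read by HTRF (ex 330 nm, em 615/665 nm) as the 665/615 ratio.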
FUS yeast rescue: FUS proteinopathy suppression in yeast; S. cerevisiae FUS-expressing, growth rescue, OD600, 24 h; Potency, µM (highest dose often 76.6 µM), hits mostly activators; 390,000 tested, 0.24% active;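 note: potency is the fitted concentration of half-maximal effect; plate controls were DMSO vehicle for no effect and reference control for full effect; nearly all actives have a fitted effect of over 55% in size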
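Toxicity suppression screen in FUS-yeast. Cells induced with 2% galactose, starting OD 0.005, treated 24hr at 30C with compounds at multiple final concentrations; growth by OD600.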
aSyn rescue: inhibitors of alpha-synuclein toxicity in yeast | Yeast expressing alpha-synuclein, growth rescue, BacTiter-Glo, 24 h | 370,000 tested, 0.14% active | Potency, µM (series often up to 46.1 µM), for inactives: at the highest dose growth rescue (activation), hits mostly activators; note: potency is the fitted concentration of half-maximal effect; % of control where 0% means no effect; nearly all actives have a fitted effect of over 65% in size
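Screening used galactose-induced yeast with toxic alpha-synuclein levels, exposed to compound for 24 hr at 30 deg C. Cell growth, read with BacTiter-Glo luminescence, gave the measured signal.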
Abeta yeast res: A-beta toxicity reversal in yeast; yeast expressing A-beta42, growth rescue, OD600, 48 h; response scale: 0% DMSO, 100% iron-clioquinol control; Potency, µM (series often up to 46.1 µM), hits mostly activators; 410,000 tested, 0.063% active; note: potency is the fitted concentration of half-maximal effect; nearly all actives have a fitted effect of over 55% in size
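Yeast growth medium received pinned compounds, then yeast cells expressing toxic A-beta were added; plates incubated at 30 C for 48 hr. Growth read as absorbance at 600 nm, normalized to DMSO and equimolar FeCl3 plus clioquinol controls.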
The depositor's hits bear a star; i = inactive; u = inconclusive; x = no result shown; ! = repeats disagree; [ ] = dose if it differs, or a comment. Most compounds without a hit are left out; they make up all but 2.3% or so of the library. Unless noted, calls come from the whole dose curve; as a rule, active = well fitted curve in the direction sought with a large enough effect; inconclusive = small, poorly fitted or top-dose-only effect, or another doubt; inactive = no such curve, though single readings can be large; an effect the other way counts as inactive or inconclusive.

SMILES	TDP-43 yeast inh	Akt phos inh	FUS yeast rescue	aSyn rescue	Abeta yeast res
O=C(Nc1ccc2c(c1)CCC2)c1cnn2c1NC(=C1CC1)C=C2C(F)F	x	x	x	0.1%	x
Oc1cccc(-c2csc(C(O)(c3ccccc3)C(F)(F)F)n2)c1 (centres undefined)	22.4µM*	i	i	u	i
COc1ccccc1N1CCN(C(=O)NCc2ccc(Cl)cc2)CC1	13.7%	i	i	11.3%	i
Cc1ccc(OCC(=O)Nc2nc(-c3ccccn3)cs2)c(C)c1	u	i	i	22.4µM*	i
COc1ccc(-c2nc(C)c(CCNC(=O)c3c(F)cccc3F)s2)cc1	10µM*	x	i	-0.8%	i
CC(C)c1ccc(NC(=O)CN2C(=O)COc3ccc(S(=O)(=O)N4CCCCC4)cc32)cc1	20.1%	x	i	x	i
COc1ccc([C@H]2[C@H](C(=O)C(C)(C)C)N3N=Cc4ccccc4C3[C@]23N=C(c2ccccc2)OC3=O)cc1OC (some centres undefined)	-5.7%	-106.4%*	u	-3.4%	i
CCOC(=O)N1CCN(C(=O)c2nn(C)c3c2CSc2ccccc2-3)CC1	35.5µM*	i	i	2.4%	i
Cc1nc(-c2cccc(NC(=O)Nc3ccc([N+](=O)[O-])cc3)c2)no1	6.9%	x	i	-9.1%	i
Cc1ccc(-c2ccc(CN3C(CC(C)C)C(=O)N(Cc4cn(CCC5OCCO5)nn4)CCS3(=O)=O)cc2)cc1 (centres undefined)	35.5µM*	i	u	17.8%	i
COc1ccc(-n2c(=O)c3ccccc3n(CC(=O)NC3CCCCC3)c2=O)c(OC)c1	6.9%	i	i	5.0%	i
COc1cc(NC(=O)CSc2nc3ncccc3o2)cc(OC)c1	15.3%	x	i	x	i
CC(=O)N(Cc1cc(=O)[nH]c2ccccc12)c1ccc(C)cc1	-2.0%	i	i	1.8%	i
CC(=O)c1ccc2c(c1)CC1(C2)Cc2cc3c(cc2C1)C(=O)CC3 (centres undefined)	15.8µM*	i	x	-9.7%	i
COc1ccc(CNC(=O)Cn2c(=O)ccc3cc(S(=O)(=O)N4CCCC4)ccc32)cc1	8.5%	x	i	-4.5%	i
CC(C)[C@H](NC(=O)OC(C)(C)C)c1nnc(S(=O)(=O)Cc2c(F)cccc2Cl)o1	11.2µM*	i	i	-22.3%	i
Cc1cc(N2CCN(C(=O)c3cccs3)CC2)c(F)cc1[N+](=O)[O-]	12.6µM*	i	i	6.7%	i
CCOC(=O)c1sc2ccccc2c1S(=O)(=O)Nc1cc(OC)ccc1OC	15.3%	x	i	x	i
COc1ccc(-c2ccc(C(=O)N3CCOCC3)c3occc23)c(C)c1	10µM*	i	i	u	i
Cc1cc(C)cc(-n2nnc(C(=O)NCc3ccc4c(c3)OCO4)c2N)c1	u	i	i	10.4%	i
Fc1ccc2[nH]c3c(N4CCN(c5ccccc5)CC4)ncnc3c2c1	-3.9%	-89.5%*	i	-19.6%	i
Cc1ccc(N=c2ssnc2Cl)cc1	-92.9%	i	i	-71.7%	i
CCS(=O)(=O)c1ncc(Cl)c(C(=O)Nc2ccccc2)n1	11.2µM*	x	i	x	i
COc1cccc(-c2nc(SCC(=O)Nc3ccc4c(c3)OCCO4)c(-c3ccc(C)cc3)[nH]2)c1	20µM*	x	u	x	i
COc1cccc(C(=O)Nc2c3c(nn2-c2ccc(Cl)cc2)CS(=O)(=O)C3)c1	4.1%	x	i	-8.9%	i
SMILES	TDP-43 yeast inh	Akt phos inh	FUS yeast rescue	aSyn rescue	Abeta yeast res
O=C(NC1CCCCC1)c1ccc(CSc2nc3cccnc3n2Cc2ccc(F)cc2)cc1	-4.2%	x	i	x	i
COc1ccc(-c2cccc(NC(=O)COc3ccc(Cl)cc3)c2)nn1	11.2µM*	i	i	-11.0%	i
Cc1ccc(/C(O)=C2\C(=O)C(=O)N(CC(C)O)C2c2cccc(F)c2)cc1 (centres undefined)	-6.4%	-112.7%*	i	-2.3%	i
O=C(Nc1ccccc1)N1CCN(c2nc(-c3ccccc3)ns2)CC1	11.2µM*	i	i	-2.5%	i
Cc1cc(C)c2c(c1)c(C)cc1nnc(SCC(=O)c3ccccc3)n12	11.4%	x	i	x	i
Cc1nn(C)c(C(=O)NC2C3CC4CC(C3)CC2C4)c1Cl (centres undefined)	10µM*	i	i	6.8%	i
Cc1cc(C)c(S(=O)(=O)N2CCN(C(=O)c3c(C)nn(-c4ccccc4)c3Cl)CC2)c(C)c1	-25.2%	i	x	4.1%	i
COc1ccc(C)cc1NC(=O)C(CCSC)NS(=O)(=O)c1ccc2c(c1)oc(=O)n2C (centres undefined)	-15.2%	x	i	x	i
CCOc1ccc(-c2cc(CCCC(=O)NCCc3ccc(SC)cc3)no2)cc1	22.5%	x	i	x	i
Cc1ccc(C)c(N2CCN(C(=O)c3ccc4c(Cl)c5c(nc4c3)CCCC5)CC2)c1	35.5µM*	x	u	x	i
CCOC(=O)/C(=C\c1cccnc1)C(=O)c1cc(C(C)=O)c(Nc2ccccc2)s1	3.16µM*	i	x	-20.9%	i
O=[N+]([O-])c1cc(/C=N/Nc2nc(N3CCCCC3)nc(N3CCCCC3)n2)ccc1O	22.4µM*	i	i	-13.0%	i
CC1(Cc2ccc(F)cc2)C(=O)Nc2c(Cl)ccc(Cl)c21 (centres undefined)	26.5%	i	i	11.2µM*	i
COc1ccc(N2CC(C)(C)[C@H](CC(=O)Nc3ccccc3)C2=O)cc1	28.0%	i	i	0.3%	i
Fc1ccc(CSc2nnc(-c3ccncc3)o2)cc1	12.6µM*	i	i	-0.3%	i
Cc1nn(-c2ccccc2)c(C)c1/C=N/n1cnnc1	15.3%	i	i	-1.5%	i
Cc1ccc(OCc2nnc(N)s2)cc1	-8.9%	i	i	-0.8%	i
COc1ccc([C@H]2CC(=O)C=C(c3ccc(C)c([N+](=O)[O-])c3)C2)cc1	35.5µM*	i	u	2.1%	i
CCN(CC)CCCNC(=O)c1sc2nc3n(c(=O)c2c1C)CCCCC3	-21.7%	x	i	x	i
COc1cc(C(=O)NNc2nc3cc4c(cc3s2)OCO4)cc(OC)c1OC	12.2%	i	i	2.9%	i
CCOC(=O)c1c(-c2ccccc2)csc1NC(=O)c1nc(S(=O)(=O)CC)ncc1Cl	3.98µM*	x	i	x	i
CCOC(=O)N1CCN(C(=O)C[C@@H]2C[C@@]3(C(=O)OC)CCCCC=C3N(Cc3ccc(Cl)cc3Cl)C2=O)CC1	22.4µM*	i	u	18.7%	i
COc1ccc2nc(NC(C)=O)sc2c1	21.5%	i	i	-6.0%	i
O=C(Nc1nc2c(F)c(F)c(F)cc2s1)c1ccco1	-24.8%	i	i	7.9%	i
Cc1cc(C)n(C(=O)CCC2COc3ccccc3O2)n1 (centres undefined)	20.8%	i	i	3.6%	i
COc1ccc(F)cc1S(=O)(=O)NCCc1csc(-c2ccc(Cl)cc2)n1	u	x	u	x	i
